# NOMO-1 viab: NOMO-1 AML cell viability reduction, primary screen, STK33 inhibitor project, CellTiter-Glo luminescence; inhibition, % (test concentration not listed); AID 2330, 2010; NOMO-1 AML viability, 72 h; 7.5% of 37,000 active; in the data active = inhibition above about 80%; inconclusive = no clear call, values can overlap the other calls
# PD-1 reversal: activators reversing PD-1 mediated T-cell inhibition, primary screen, luminescence, primary human CD4 T cells, PD-L1 beads | CellTiter-Glo 96 h | activation, % (concentration not given with the values) | 29,000 tested, under 10 active; call rule not given here;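 also: 0% = median vehicle wells and 100% = positive control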
# STK33 kin inh: STK33 kinase inhibitors, primary screen, biochemical, luminescence, ADP-Glo, MBP substrate. inhibition, % at 12.5 µM. AID 2322, 2010. Serine/threonine-protein kinase 33 (Homo sapiens), Q9BYT3. 0.44% of 27,000 active; in the data active = inhibition above about 20%; inconclusive = no clear call, values can overlap the other calls
# Target sequence (Q9BYT3 whole entry, looked up): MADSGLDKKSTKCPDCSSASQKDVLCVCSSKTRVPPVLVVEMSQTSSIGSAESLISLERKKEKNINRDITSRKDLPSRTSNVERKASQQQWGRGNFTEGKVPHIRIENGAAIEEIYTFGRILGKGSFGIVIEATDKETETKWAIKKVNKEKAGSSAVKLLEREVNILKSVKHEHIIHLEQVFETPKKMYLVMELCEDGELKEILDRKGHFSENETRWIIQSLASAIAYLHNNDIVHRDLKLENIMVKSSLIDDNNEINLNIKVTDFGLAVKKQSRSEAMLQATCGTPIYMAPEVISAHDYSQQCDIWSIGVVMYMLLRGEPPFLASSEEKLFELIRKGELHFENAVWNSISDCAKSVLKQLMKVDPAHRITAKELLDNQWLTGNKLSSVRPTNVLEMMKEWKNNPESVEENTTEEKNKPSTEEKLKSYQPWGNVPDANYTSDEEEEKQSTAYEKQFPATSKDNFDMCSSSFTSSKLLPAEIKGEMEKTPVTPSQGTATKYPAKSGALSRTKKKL
# Starred values were filed as active, the others as inactive; ? = inconclusive; · = no result shown; ! = repeats disagree. The entries come from a sample that favours hits as a whole.
SMILES,NOMO-1 viab,PD-1 reversal,STK33 kin inh
Cc1nc(S(=O)(=O)NCC2CCN(Cc3ccc(OCCO)cc3)CC2)cn1C,·,·,0
O=C(CN1C(=O)c2ccccc2S1(=O)=O)Nc1ccccc1Cl,14,·,-1
Cc1ccc(S(=O)(=O)Nc2ccc3c(c2)CC(=O)N([C@H](C)CO)C[C@@H](C)[C@H](CN(C)CC2CC2)O3)cc1,12,·,·
C[C@H](CO)N1C[C@H](C)[C@H](CN(C)C(=O)Nc2ccc3c(c2)OCO3)Oc2c(NC(=O)Nc3ccc(C(F)(F)F)cc3)cccc2C1=O,115*,-3,·
Cc1cc(C)c(NC(=O)CSc2nnc(-c3cccnc3)s2)c([N+](=O)[O-])c1,32,·,1
C[C@H]1CN([C@@H](C)CO)C(=O)c2cc(NC(=O)NC3CCCCC3)ccc2O[C@H]1CN(C)Cc1ccncc1,100*,1,-2
C[C@@H]1CN([C@H](C)CO)C(=O)c2cccc(NS(=O)(=O)c3cccs3)c2O[C@H]1CN(C)Cc1ccc(C(=O)Nc2ccccc2N)cc1,44,1,·
CC(=O)c1cccc(NC(=O)C(C)N2C(=O)c3ccccc3C2=O)c1 (stereo unspecified),29,·,-2
C[C@H](CO)N1C[C@H](C)[C@H](CN(C)Cc2ccc(C(=O)Nc3ccccc3N)cc2)Oc2c(NS(=O)(=O)c3cccs3)cccc2C1=O,88*,1,·
N#CC(C#N)=C(N)/C(C#N)=C/c1cc(O)c(O)c(O)c1,32,-1,20*
CC1=C(CO)C(=O)OC([C@@H](C)C2CC[C@H]3C4C[C@H]5O[C@]56[C@@H](O)C=CC(=O)[C@]6(C)C4CC[C@]23C)C1 (stereo partly specified),120*,-13,1
C[C@H](CO)N1C[C@H](C)[C@H](CN(C)Cc2ccc(-c3ccccc3)cc2)Oc2c(NC(=O)c3ccc(-c4nccs4)cc3)cccc2C1=O,88*,0,·
C[C@@H]1CCCCO[C@@H](CN(C)Cc2ccc(C(=O)O)cc2)[C@@H](C)CN([C@H](C)CO)C(=O)c2cc(NC(=O)Nc3ccc(C(F)(F)F)cc3)ccc2O1,20,1,0
CN(CCOC(=O)c1ccc(Cl)cc1)c1ncc(C(F)(F)F)cc1Cl,-6,2,-1
C[C@@H]1CN([C@H](C)CO)C(=O)c2cccc(NC(=O)Nc3ccc(F)cc3)c2O[C@@H]1CN(C)Cc1ccc(Cl)c(Cl)c1,31,-1,·
Cc1cc(C)c(NC(=O)CN(c2cccc(Br)c2)S(C)(=O)=O)c(C)c1,-4,2,-1
COc1c(C=O)c(O)cc2c1C(=O)c1ccccc1C2=O,96*,-2,85*
COC(=O)c1ccc(NC(=O)CN(c2ccccc2Br)S(C)(=O)=O)cc1,15,1,-6
COC(=O)c1cc(-c2ccccc2)sc1NC(=O)c1cc(-c2cccnc2)nc2ccccc12,30,·,1
COc1cc(OC)c(NC(=O)COc2ccc([N+](=O)[O-])cc2)cc1Cl,-12,0,3
C[C@@H]1CN([C@H](C)CO)C(=O)Cc2cc(NS(=O)(=O)c3ccc(Cl)cc3)ccc2O[C@@H]1CN(C)Cc1ccc(Cl)c(Cl)c1,117*,-3,2
C[C@H](CO)N1C[C@H](C)[C@H](CN(C)Cc2ccc(-c3ccccc3)cc2)Oc2ccc(NC(=O)Cc3cn(C)c4ccccc34)cc2C1=O,85*,-2,5
COc1ccc(NC(=O)Nc2cccc3c2O[C@@H](CN(C)Cc2ccc(C(=O)O)cc2)[C@@H](C)CN([C@@H](C)CO)C3=O)cc1,39,0,·
C[C@@H]1CN([C@@H](C)CO)C(=O)c2cccc(NS(=O)(=O)c3ccc(F)cc3)c2O[C@@H]1CN(C)Cc1ccc(C(=O)Nc2ccccc2N)cc1,129*,1,·
CC(C)=CCCC(C)(O)C1Cc2cc(C(=O)O)cc(CC=C(C)C)c2O1 (stereo unspecified),·,·,-12
SMILES,NOMO-1 viab,PD-1 reversal,STK33 kin inh
Cc1ccc(C)c(NC(=O)CN(c2ccc(C)c(Cl)c2)S(C)(=O)=O)c1,-8,-3,-3
CC(NS(=O)(=O)c1ccc(F)cc1)C(=O)Nc1ccc(Oc2ccccc2)cc1 (stereo unspecified),23,·,1
C[C@@H]1CN([C@H](C)CO)C(=O)c2cccc(NC(=O)CCCCCC(=O)Nc3ccccc3N)c2O[C@@H]1CN(C)C(=O)Nc1ccc(F)cc1,30,0,·
FC(F)(F)c1cccc(-n2c(Cn3nnc(N4CCOCC4)n3)n[nH]c2=S)c1,-13,1,·
COc1ccc(CN2C(=O)C(O)(CC(=O)c3ccc(Cl)cc3)c3ccccc32)cc1OC (stereo unspecified),112*,1,-4
Cc1ccc(OCC(=O)Nc2ccccc2C#N)cc1C,12,·,-1
CC[C@]12CCCN3CCc4c(n(c5ccccc45)[C@@](O)(C(=O)OC)C1)[C@@H]32,-1,·,-12
OCCCNc1ncnc2scc(-c3ccccc3)c12,44,-1,2
C[C@H](CO)N1C[C@H](C)[C@H](CN(C)Cc2ccc(C(F)(F)F)cc2)Oc2ccc(NC(=O)Nc3ccc(F)cc3)cc2CC1=O,113*,-3,3
Cc1ccc(S(=O)(=O)NC(=O)COc2cccc3ccccc23)c(C)c1,-18,·,-5
C[C@@H]1CN([C@H](C)CO)C(=O)c2cccc(NC(=O)Nc3ccc4c(c3)OCO4)c2O[C@H]1CN(C)Cc1ccc(Oc2ccccc2)cc1,20,·,·
Cc1ccc(S(=O)(=O)Nc2ccc3c(c2)C(=O)N([C@@H](C)CO)C[C@H](C)[C@@H](CN(C)Cc2ccc(-c4ccccc4)cc2)O3)cc1,59,0,·
C[C@H]1CN([C@@H](C)CO)C(=O)Cc2cc(NC(=O)Nc3ccc(C(F)(F)F)cc3)ccc2O[C@@H]1CN(C)S(=O)(=O)c1ccccc1,5,2,0
CCCCCCCCNC(C)C(O)c1ccc(SC(C)C)cc1 (stereo unspecified),120*,·,3
COc1cc(C[C@H]2C(=O)OC[C@@H]2Cc2ccc(OC)c(OC)c2)ccc1O,·,·,-7
CC1(C)CC[C@]2(C(=O)O[C@@H]3O[C@H](CO)[C@@H](O)[C@H](O)[C@H]3O)CC[C@]3(C)C(=CCC4[C@@]5(C)CC[C@H](O[C@@H]6O[C@H](C(=O)O)[C@@H](O[C@@H]7O[C@H](CO)[C@@H](O)[C@H](O)[C@H]7O)[C@H](O)[C@H]6O)C(C)(C)C5CC[C@]43C)C2C1 (stereo partly specified),-4,0,-4
Cc1cc(-c2ccccn2)n[nH]c1=O,14,0,·
O=Nc1c(O)n(CC(=O)Nc2ccccc2)c2ccccc12,16,0,·
C[C@@H]1CN([C@H](C)CO)C(=O)c2cccc(NC(=O)c3ccc(-c4nccs4)cc3)c2O[C@H]1CN(C)Cc1ccc(Oc2ccccc2)cc1,61,1,·
C[C@H]1CN([C@@H](C)CO)C(=O)c2cccc(NS(=O)(=O)c3ccc(Cl)cc3)c2O[C@@H]1CN(C)Cc1ccc(-c2ccccc2)cc1,33,0,·
Cc1c(CO)c2ccccc2n1Cc1ccccc1C#N,121*,-5,4
C[C@@H]1CN([C@H](C)CO)C(=O)c2cccc(NC(=O)Nc3ccc(C(F)(F)F)cc3)c2O[C@@H]1CN(C)CC1CCCCC1,58,-5,·
CCc1cccc(C)c1NC(=O)CSc1nc2cc(C)cc(-n3nc4ccccc4n3)c2o1,2,0,1
COC(=O)c1c(NC(=O)c2ccc(N(C)S(=O)(=O)c3ccc(C)cc3)cc2)sc2c1CCCC2,-18,·,-3
CCCOc1ccc(C2C3=C(CCCC3=O)OC3=C2C(=O)CCC3)cc1OCC,38,0,·
O=C(CSc1nc2sccc2c(=O)[nH]1)Nc1ccccc1,35,·,2
C[C@@H]1CN([C@H](C)CO)C(=O)Cc2cc(NC(=O)Cc3ccccc3)ccc2O[C@@H]1CN(C)Cc1ccc(Oc2ccccc2)cc1,116*,-5,6
Cc1oc2c(c1C(=O)NCc1ccccc1)C(=O)c1ccccc1C2=O,140*,-3,·
CC1CCC2(C)C(CC(O)C(O)C2(O)CO)C1(C)CCc1ccoc1 (stereo unspecified),17,1,0
